An excerpt weighted towards active compounds, which were near 14% of everything screened.
LASV entry inh: inhibitors of Lassa virus binding or cell entry | AID 540256 | 300,000 compounds, 1.2% hits | Potency, µM (titrated, usually from 37.9 µM), without a hit: at the highest dose activity change, negative = inhibition, hits mostly inhibitors | Lassa virus pseudotype entry inhibition, cell reporter; calls by dose curve; tested in HEK293 cells; note: potency is the fitted concentration of half-maximal effect; nearly all actives have a fitted effect of over 50% in size
Pf growth 48h: P. falciparum growth inhibition at 48 hours (one generation); Potency, µM (titrated, usually from 28.7 µM), inactives show top-dose activity change, negative = inhibition, actives largely listed as inhibitors; P. falciparum luciferase growth in erythrocytes, 48 h; 310,000 compounds, 5.9% hits; note: potency is the fitted concentration of half-maximal effect
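Erythrocytes infected with P. falciparum carrying an integrated firefly luciferase reporter (2% hematocrit, 0.1% parasitemia final) were exposed to compounds in RPMI 1640 with 0.5% Albumax at 37 C, 5% CO2. Growth inhibition was scored as reduced luminescence.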
Pf growth 96h: P. falciparum growth inhibition at 96 hour, primary screen for plastid delayed-death inhibitors | P. falciparum luciferase reporter growth, 96 h | Potency, µM (top dose mostly 28.7 µM), inactives show top-dose activity change, negative = inhibition, actives largely listed as inhibitors | 320,000 compounds, 6.9% hits; note: potency is the fitted concentration of half-maximal effect
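Plates of compound plus infected erythrocytes (2% hematocrit, 0.05% parasitemia final) incubate 96 hours, 37 C, 5% CO2. Detection reagent added; reduced luminescence from the parasites' luciferase reporter flags inhibition.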
HCV inhibitor: inhibitors of hepatitis C virus infection; Huh7.5.1 HCVcc-Cre infection, luciferase reporter, 44 h; Potency, µM (highest dose often 41.8 µM), inactives show at the top dose activity change, negative = inhibition, actives largely listed as inhibitors; 340,000 compounds, 3.4% hits; note: potency is the fitted concentration of half-maximal effect
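1,000 cells/well; 4 h culture; + compound; + HCVcc-Cre (~0.5 moi); 44 h; luciferase substrate, RT 15 min; read 15 sec.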
HCMV antiviral: human cytomegalovirus inhibition | HFF cells, HCMV-luciferase reporter, 72 h; hits give low values | activity change, negative = inhibition, % at 57.5 µM | 410,000 compounds, 4.5% hits | AID 1259415; in the data active = activity change below about -60%; inconclusive = no clear call, values can overlap the other calls; inactive = above about -39%
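After 16 h attachment at 37C, HFF cells received test compound and HCMV-luciferase (1 PFU/cell); reporter luminescence read 72 h later, data normalized against buffer-only and known inhibitor Salinomycin.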
MARV entry inh: inhibitors of Marburg virus binding or cell entry; 300,000 compounds, 1.8% hits; Potency, µM (titrated, usually from 37.8 µM), without a hit: at the top dose activity change, negative = inhibition, actives largely listed as inhibitors; Marburg virus pseudotyped entry inhibition, cell reporter; calls by dose curve; tested in HEK293 cells; note: potency is the fitted concentration of half-maximal effect
Numbers without * were called inactive; ? = inconclusive; / = not tested or not shown; [ ] = remark or other dose. Unless noted, calls come from the whole dose curve; as a rule, active = well fitted inhibition curve with a large enough effect; inconclusive = small, poorly fitted or top-dose-only effect, or another doubt; inactive = no such curve, though single readings can be large or run the other way. % is set by controls: 0 for no effect and ±100 for the full control effect.

SMILES	LASV entry inh	Pf growth 48h	Pf growth 96h	HCV inhibitor	HCMV antiviral	MARV entry inh
CCN(Cc1ccccc1)S(=O)(=O)c1ccc(C(=O)Nc2nnc(-c3ccccc3OC)o2)cc1	?	/	/	7%	-61*	?
CCOC(=O)C1CCN(C(=O)CN(C)S(=O)(=O)c2ccc3c(c2)c(=O)n(C)c(=O)n3C)CC1	8%[46.1 µM]	6%	5%	6%	-33	19%[46.1 µM]
Cc1ccc(S(=O)(=O)N2C(c3ccc(Cl)c(Cl)c3)CC=C(C(=O)O)C2c2ccc(Cl)cc2)cc1 (stereo not drawn)	/	/	/	/	3	/
CC1=NOC(=O)/C1=C/c1ccc(O)c(Cl)c1	13%[46.1 µM]	4%[0.00184 µM]	?	16%	?	4%[46.1 µM]
CCCCN(C(=O)c1cnccn1)c1c(N)n(CCC)c(=O)[nH]c1=O	12%[46.1 µM]	/	/	1%	-11	5%[46.1 µM]
CCN(Cc1ccccc1)C(=O)c1cc2c(s1)-c1c(C)cccc1OC2	/	/	/	/	-11	8%[46.1 µM]
CCc1ccccc1NC(=S)NCC1CCN(c2ccc(OC)cc2)C1 (stereo not drawn)	/	12µM*	?	?	-21	/
Cc1ccc2[nH]c(CSc3ccccc3)cc(=O)c2c1	5%[46.1 µM]	?	13µM*	?	?	-14%[46.1 µM]
CCn1c(CN2CCCCC2)nc2cc(NC(=O)c3ccc([N+](=O)[O-])cc3)ccc21	-2%[46.1 µM]	/	/	/	-28	?
O=C(NC(=S)Nc1nc(-c2ccccc2)cs1)c1cccnc1	14%	-23%	12µM*	6%	17	-3%[46.1 µM]
COc1ccc(CNC(=O)CN2C(=O)NC3(CCCc4sccc43)C2=O)cc1OC (stereo not drawn)	/	?	4.1µM*	-19%	5	/
CCOC(=O)N1CCN(CC(=O)Nc2ccccc2C(=O)Nc2ccccc2)CC1	/	-25%	39%	-2%	-9	/
CCNC(=S)N1CCN(C(=O)C(Cc2ccccc2)NC(C)=O)CC1 (stereo not drawn)	/	54%	10µM*	4%	?	/
CCc1ccc(NC(=O)C(=O)NCCc2csc(-c3ccc(C(F)(F)F)cc3)n2)cc1	6%[46.1 µM]	/	/	/	-5	/
COC(=O)c1ccc(C(NC(=O)OCc2ccccc2)/C(F)=C/[C@@H](C)C(=O)NCc2ccc(OC)c(OC)c2)cc1 (stereo partly drawn)	15µM*	?	?	2%	-11	?
Cc1cc2nn(-c3ccc(F)cc3)nc2cc1N	?	-35%	?	-23%	107	5µM*
CC1(C)CC(=O)C=C(c2cccc(O)c2)C1	/	40%	38%	1%	-29	/
CCc1nc2ccc(C(=O)NCc3cccs3)cn2c1N(C)Cc1nccs1	/	/	/	/	-5	/
CC(C)C(=O)NC(Nc1ccccc1F)C(Cl)(Cl)Cl (stereo not drawn)	?	34%	64%	10%	-24	-10%
O=C(Nc1ccc(Cn2cccn2)cc1)c1ccc(COc2ccccc2Br)cc1	?	-30%	12µM*	13µM*	-83*	-14%[46.1 µM]
CCCNC(=O)c1ccc2c(c1)N=C(CCC)c1ccccc1S2	-17%[46.1 µM]	/	/	/	-86*	?
CCCCNc1nc(=S)n(-c2ccccc2)c(C)c1C(C)=O	-22%[46.1 µM]	6%	10%[5.75 µM]	?	-99*	?
Cc1nc(Sc2nnnn2-c2ccccc2)c(C#N)c(C)c1C	/	/	?	-6%	-14	9%
COCCn1c(CN2CCN(c3ccccc3)CC2)nc2c1c(=O)n(C)c(=O)n2C	-20%	/	/	?	-38	-7%
O=C(N/N=C\c1ccc(CNS(=O)(=O)c2ccc(Cl)cc2)o1)C(=O)Nc1ccc(Oc2ccccc2)cc1	?	1%	-7%	13µM*	-99*	?
CCCCOc1ccc(Br)cc1/C(C)=N/NC1=NCCN1	11µM*	4.7µM*	-10%	3.2µM*	-100*	10µM*
Cc1ccc(NC(=S)N(Cc2cccs2)Cc2cc3cccc(C)c3[nH]c2=O)cc1	?	-28%	7.4µM*	-6%	?	-5%
